The record followed here is PubChem BioAssay (NCI).

About 83,000 compounds went through this panel and 20% of them were active in at least one assay; those are over-represented in the sample as a whole.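 In brief: 96-well plates, 48 h treatment, single concentration, percent growth endpoint.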 A number with no mark means an inactive call. Calls of active or inactive are those of the source. How the source made its calls: active means growth percent below 10; inactive means the rest.

Test systems include NCI-H23 lung; NCI-H226 lung; NCI-H322M lung; HOP-62 NSCLC; NCI-H460 lung; HOP-92 NSCLC; NCI-H522 lung; A549/ATCC NSCLC; 786-0 renal; COLO 205 colon; DU-145 prostate; K-562 leukemia; MALME-3M melanoma; MDA-MB-231 breast; RXF 393 renal; SF-268 CNS; SF-295 CNS; SF-539 CNS; M14 melanoma.
What all share (assay): NCI-60 one-dose screen, 48 h (100 = growth as untreated, 0 = no growth, -100 = all killed)
Holding throughout (settings): 10 µM unless noted

Take `O=S(=O)(NCCNc1cc(-c2cn(-c3ccccc3)nc2-c2cccc(O)c2)ccn1)c1ccc(Cl)cc1`: the growth was 36.6% with NCI-H23 lung; 45.9% in the experiment on NCI-H226 lung; 56.8% with NCI-H322M lung; 51.4% in the experiment with HOP-62 NSCLC; 26.3% in the experiment on NCI-H460 lung; 33.8% with HOP-92 NSCLC. Also, the growth in the experiment on NCI-H522 lung was 32.3%; in the experiment on A549/ATCC NSCLC it was 31.1%; in the experiment on 786-0 renal it was 12%; with COLO 205 colon, -48% (active); with DU-145 prostate, 62.8%; with K-562 leukemia, 2.13% (active). Moreover, the growth in the experiment on MALME-3M melanoma is 34.5%; in the experiment on MDA-MB-231 breast it was -2.86% (active); in the experiment with RXF 393 renal, 38%; in the experiment with SF-268 CNS it was 40.2%; with SF-295 CNS, 13.3%; in the experiment on SF-539 CNS, 61.8%. Besides, the growth with M14 melanoma was 23.5%.

As to `COC(=O)[C@]12CC[C@@H](C)[C@H](C)[C@@H]1C1=CC[C@@H]3[C@@]4(C)C[C@@H](O)[C@H](O)[C@@](C)(CO)C4=CC[C@@]3(C)[C@]1(C)CC2`, the growth in the experiment on NCI-H23 lung is -57.8% (active); in the experiment with NCI-H226 lung, -47.4% (active); in the experiment with NCI-H322M lung, -84.7% (active); in the experiment on HOP-62 NSCLC, -61% (active); in the experiment with NCI-H460 lung, -63.4% (active); in the experiment on HOP-92 NSCLC, -77.6% (active). Further, the growth in the experiment with NCI-H522 lung was -2.22% (active); in the experiment with A549/ATCC NSCLC it was -14.1% (active); with 786-0 renal it was -74.1% (active); in the experiment with COLO 205 colon, -76.7% (active); in the experiment with DU-145 prostate it was -41.4% (active); with K-562 leukemia, -22.8% (active). The growth in the experiment with MALME-3M melanoma was -74.8% (active); with MDA-MB-231 breast it was -63.7% (active); with RXF 393 renal, -88.3% (active); in the experiment on SF-268 CNS, -49.2% (active); in the experiment on SF-295 CNS, -83.3% (active); with SF-539 CNS, -89.9% (active). Further, in the experiment with M14 melanoma, the growth was -68.1% (active).

As to `COc1cc(-c2cc3cc(O)ccc3oc2=O)cc(OC)c1OC`, the growth in the experiment on NCI-H23 lung was 101%; with NCI-H226 lung, 89.2%; in the experiment with NCI-H322M lung, 85.9%; with HOP-62 NSCLC, 90.9%; in the experiment with NCI-H460 lung, 107%; in the experiment with HOP-92 NSCLC it was 86.5%. In addition, the growth was 86.5% with NCI-H522 lung; 107% with A549/ATCC NSCLC; 98.2% in the experiment on 786-0 renal; 102% in the experiment on COLO 205 colon; 107% in the experiment on DU-145 prostate; 89.1% in the experiment with K-562 leukemia. Further, the growth in the experiment with MALME-3M melanoma is 112%; in the experiment with MDA-MB-231 breast it was 72.8%; in the experiment on RXF 393 renal, 101%; with SF-268 CNS it was 102%; in the experiment with SF-295 CNS, 91.9%; in the experiment with SF-539 CNS, 87.1%. For the same compound, the growth with M14 melanoma is 86.9%.

On to `CNC(=O)c1cc(Oc2ccc3nc(NC(=O)Nc4ccc(Cl)cc4)sc3c2)ccn1`, for which the growth with NCI-H23 lung was 69%; in the experiment with NCI-H226 lung, 67.9%; in the experiment with NCI-H322M lung, 66.8%; in the experiment with HOP-62 NSCLC it was 6.54% (active); with NCI-H460 lung it was 64.4%; with HOP-92 NSCLC it was 63.3%. The growth in the experiment on NCI-H522 lung was 78%; in the experiment with A549/ATCC NSCLC, 44.1%; in the experiment on 786-0 renal, 75.3%; with COLO 205 colon, 79.4%; with DU-145 prostate, 53.2%; in the experiment on K-562 leukemia, 65.6%. Moreover, the growth with MALME-3M melanoma was 17.7%; in the experiment on MDA-MB-231 breast, 34.4%; in the experiment on RXF 393 renal, 50.8%; in the experiment on SF-268 CNS, 56.2%; in the experiment on SF-295 CNS, 66.3%; in the experiment on SF-539 CNS, 83.5%. For the same compound, the growth with M14 melanoma is 63%.

`CCN(CC)C(=O)CCCCCn1c2ccccc2c2c3c(c4c5ccccc5[nH]c4c21)C(=O)N(O)C3=O`: the growth is 46.8% with NCI-H23 lung; 69.9% in the experiment on NCI-H226 lung; 81.8% in the experiment on NCI-H322M lung; -26.4% (active) in the experiment on HOP-62 NSCLC; 53.1% with NCI-H460 lung; 78.5% in the experiment with HOP-92 NSCLC. Besides, the growth in the experiment with NCI-H522 lung is -66.5% (active); in the experiment on A549/ATCC NSCLC, 87.2%; in the experiment with 786-0 renal, 78.1%; in the experiment with COLO 205 colon it was -7.19% (active); in the experiment with DU-145 prostate it was 69%; with K-562 leukemia it was 40.8%. Moreover, the growth in the experiment on MALME-3M melanoma is 102%; in the experiment on MDA-MB-231 breast, 42.9%; with RXF 393 renal, 45.6%; with SF-268 CNS, 51.6%; in the experiment on SF-295 CNS it was 62.5%; with SF-539 CNS, 39.7%. Also, the growth in the experiment on M14 melanoma is 53.9%.

Turning to `c1ccc2[nH]c(-c3ccc(Nc4nc(N5CCCCC5)nc(N5CCOCC5)n4)cc3)nc2c1`, the growth in the experiment on NCI-H23 lung was 19.7%; in the experiment on NCI-H226 lung, 32.7%; in the experiment with NCI-H322M lung, 35%; in the experiment with HOP-62 NSCLC, -45.2% (active); with NCI-H460 lung it was 0.809% (active); in the experiment with HOP-92 NSCLC it was 43.3%. The growth in the experiment with NCI-H522 lung was 9.25% (active); in the experiment on A549/ATCC NSCLC it was 13.9%; with 786-0 renal, -57.3% (active); in the experiment with COLO 205 colon, -61.3% (active); with DU-145 prostate it was 39%; in the experiment on K-562 leukemia, -6.74% (active). Moreover, the growth was -50.2% (active) in the experiment on MALME-3M melanoma; 23.1% with MDA-MB-231 breast; -56.1% (active) in the experiment with RXF 393 renal; 33.8% in the experiment with SF-268 CNS; -51.4% (active) in the experiment on SF-295 CNS; 7.95% (active) in the experiment with SF-539 CNS. For the same compound, the growth in the experiment on M14 melanoma is -24.5% (active).

For the compound `COc1cccc(-c2nn(-c3ccccc3)cc2-c2ccnc(NCCCN)c2)c1`, the growth is 60% in the experiment on NCI-H23 lung; 78.7% in the experiment on NCI-H226 lung; 78.5% in the experiment on NCI-H322M lung; 47.9% in the experiment on HOP-62 NSCLC; 27.9% in the experiment on NCI-H460 lung; 32.3% in the experiment on HOP-92 NSCLC. In addition, the growth was 83.4% in the experiment on NCI-H522 lung; 68% in the experiment on A549/ATCC NSCLC; 52.1% in the experiment on 786-0 renal; 26.1% with COLO 205 colon; 75.6% in the experiment with DU-145 prostate; 16.8% in the experiment with K-562 leukemia. For the same compound, the growth was 70.2% in the experiment with MALME-3M melanoma; 33.7% in the experiment with MDA-MB-231 breast; 51.5% in the experiment on RXF 393 renal; 64% with SF-268 CNS; 44.7% with SF-295 CNS; 49.8% in the experiment on SF-539 CNS. In addition, the growth in the experiment with M14 melanoma was 26.1%.

On to `Cn1c(=O)c2c(ncn2CCC(=O)Nc2ccc(F)cc2)n(C)c1=O`, for which the growth with NCI-H23 lung is 100%; in the experiment on NCI-H226 lung it was 109%; with NCI-H322M lung, 105%; with HOP-62 NSCLC, 92.6%; with NCI-H460 lung it was 108%; in the experiment with HOP-92 NSCLC, 95.5%. Also, the growth in the experiment on NCI-H522 lung was 90.3%; in the experiment on A549/ATCC NSCLC it was 89.5%; in the experiment on 786-0 renal it was 95.1%; with COLO 205 colon, 108%; in the experiment with DU-145 prostate, 105%; with K-562 leukemia it was 96%. Further, the growth with MALME-3M melanoma was 114%; in the experiment with MDA-MB-231 breast it was 102%; with RXF 393 renal, 115%; with SF-268 CNS, 103%; in the experiment on SF-295 CNS, 105%; in the experiment on SF-539 CNS, 96.9%. The growth with M14 melanoma was 97.8%.
